Assay results as given in PubChem BioAssay AID2391 (Southern Research Specialized Biocontainment Screening …, 2010).
About 410 (0.13%) of roughly 310,000 compounds were called active. Another 2% or so got no clear call; they are omitted. How the calls were made is not given here. Only a sample is shown. Measured potencies and affinities stand elsewhere.

experiment: RSV antiviral activity via CPE protection, HEp-2 cells, primary 10 µM value included (AID 2391); conditions: RSV-induced CPE inhibition, at 10 µM, hits give high values

CPE inhibition, inactive:
Nc1nc(SCCN2C(=O)c3ccccc3C2=O)n[nH]1 -0.57%
CCOC(=O)C1(Cc2ccccc2)CCN(Cc2cccn2-c2nccs2)CC1 3.06%
CCOC(=O)C1(Cc2cccc(OC)c2)CCN(Cc2cccn2-c2ccccn2)CC1 0.49%
O=C(O)CN=C(NS(=O)(=O)c1ccc(Cl)cc1)c1ccc(F)cc1 0.86%
CCOC(=O)CSc1nc2ccccc2c(=O)n1Cc1ccco1 0.79%
O=C(CSc1nc2ccccc2c(=O)n1Cc1ccco1)NCc1ccco1 0.72%
Cc1[nH]n(-c2ccccc2)c(=O)c1Sc1ccc(Cl)cc1 2.83%
Cc1ccc(OCCn2cnc3cc([N+](=O)[O-])ccc3c2=O)cc1 5.29%
COc1ccc(N(CC(=O)NC2CCCCC2)C(=O)c2ccc(C)s2)cc1OC 5.93%
COc1ccc(N(CC(=O)NC2CCCC2)C(=O)c2ccc(C)s2)c(OC)c1 41%
CC(=O)c1ccc(OCCCC(=O)NNC(=O)c2ccccn2)cc1 1.08%
Cn1c(=O)c2ccccc2n(CC(=O)N2CCCc3ccccc32)c1=O 12.6%
COc1cc(C2NC(=O)NC(C)=C2C(=O)OCc2ccc(C)cc2)cc(OC)c1OC (stereo not given) 1.37%
CN(CC(=O)Nc1ccc(Cl)c(Cl)c1)C(=O)CNC(=O)C1CCCCC1 -0.65%
O=C(Cn1cnc2ccccc21)N/N=C/c1ccccc1 1.41%
CCOC(=O)c1c(-c2ccccc2)csc1NC(=O)c1cc(-c2ccccc2OC)on1 3.07%
COC(=O)c1c(-c2ccc(C)cc2)csc1NC(=O)c1c(-c2ccccc2)noc1C 45.8%
CCOC(=O)c1c(-c2cccc(C)c2)csc1NC(=O)C1CC=CCC1C(=O)O (stereo not given) 1.3%
COC(=O)c1c(-c2ccccc2)noc1C 3.69%
O=C(COc1ccc(S(=O)(=O)N2CCOCC2)cc1)NC1CC1 0.7%
CCO/N=C1\C(=O)N(c2ccccc2)c2ccccc21 10.6%
CN1CCN(c2ccc(Nc3ccnc4cc(Cl)ccc34)cc2)CC1 0.21%
Cc1ccc2[nH]ccc(=O)c2c1 4.4%
CCNc1oc(-c2cccc3ccccc23)nc1C#N 31%
CNc1oc(-c2cccc3ccccc23)nc1C#N 22.2%
O=C(NC1CCCCC1)c1cc(S(=O)(=O)N2CCOCC2)c(Cl)cc1Cl -0.26%
CC1CCN(C(=O)CCc2nnc3ccc(NCCCN4CCCC4=O)nn23)CC1 2.33%
COC(=O)c1ccc(COC(=O)CNC(=O)c2ccc(-c3ccccc3)cc2)cc1 3.63%
COc1ccc2oc(C(=O)NCCC(C)C)c(C)c2c1 3.36%
Cc1nc2ccccc2nc(C)c1=NOCc1cccc(Cl)c1 3.77%
Cc1nc2ccccc2nc(C)c1=NOCc1ccc(C#N)cc1 3.19%
CCNC(=O)CC1C(=O)N(c2ccc(F)cc2)C(=S)N1CCc1ccncc1 (stereo not given) -1.58%
CCOC(=O)c1sc(NS(=O)(=O)c2ccc(F)cc2)nc1C -0.12%
O=S(=O)(NC1CCN(Cc2ccccc2)CC1)c1ccc2ccccc2c1 -0.58%
CCOc1cc(C(=S)N2CCCC2)ccc1O 0.51%
COC(=O)N/N=C/c1ccc(-c2cc(Cl)ccc2Cl)o1 -0.35%
COC(=O)N/N=C/c1ccc(-c2cc(Cl)cc(Cl)c2)o1 42.2%
O=C(c1ccc(F)cc1)N1CCN2C(=O)c3ccccc3C12c1ccc(Cl)cc1 (stereo not given) 73.1%
Cc1ccc(C(=O)N2CCN3C(=O)c4ccccc4C23c2ccccc2)cc1 (stereo not given) 3.84%
Cc1nc2ccccc2nc1OCc1ccc([N+](=O)[O-])cc1 1.85%
Nc1ccc(C(=O)Nc2ccco2)cc1 0.93%
Nc1c(-c2cccs2)cnc2c(-c3ccc(F)cc3)cnn12 10.8%
CCCn1c(SCC(=O)Nc2cc(C)on2)nc2c1c(=O)n(C)c(=O)n2C -0.53%
COc1ccc(S(=O)(=O)N2CCCCC2)cc1NC(=O)C1CC1 -0.43%
O=C(COC(=O)c1cnccn1)c1ccc(C2CCCCC2)cc1 1.84%
Cc1cc(NC(=O)C(C)SCC(=O)OCC(=O)N(C)c2ccccc2)no1 (stereo not given) 0.41%
Cc1cccc(N(Cc2ccccc2)C(=O)CSC(C)C(=O)Nc2cc(C)on2)c1 (stereo not given) 15.8%
CNC(=S)SCCOc1ccccc1 1.7%
COc1ccc(-n2nc(C(=O)NCC(=O)N3CCCC(C)C3)c3ccccc3c2=O)cc1 (stereo not given) 2.49%
COc1ccc2cc3cc(C(=O)NC4CC4)sc3nc2c1 6.36%
CCC(C)NC(=O)c1cc2cc3ccc(OC)cc3nc2o1 (stereo not given) 4.45%
CCc1ccccc1NC(=O)NNC(=O)CCc1ccc(OC)cc1 1.38%
COc1cccc(CNCc2cc(OC)cc(OC)c2)c1 -0.77%
C(=N\Nc1nc(Nc2ccccc2)nc(N2CCOCC2)n1)/c1c[nH]c2ccccc12 38.2%
CN(C)c1nc(N/N=C/c2c[nH]c3ccccc23)nc(N2CCOCC2)n1 5.13%
Cc1ccc(S(=O)(=O)NC2CCSC2=O)cc1C (stereo not given) 0%
COc1cccc(C(c2c(NC(=O)c3ccco3)sc(C)c2C)N2CCOCC2)c1 (stereo not given) 0.09%
Cc1sc(NC(=O)c2ccco2)c(C(c2ccncc2)N2CCOCC2)c1C (stereo not given) 6.19%
COC(=O)c1ccccc1S(=O)(=O)N1CCC(C(=O)OC(C)C(=O)NC(N)=O)CC1 (stereo not given) 1.21%
CCOc1ccc(OCCNC(=O)c2oc3ccccc3c2COC)cc1 2.63%
O=C1CCCCC1C(=O)c1cn(-c2ccc(Cl)c(Cl)c2)nn1 (stereo not given) 1.71%
N#Cc1c(N2CCCCC2)nc(N)c2c(N)nc3c(c12)CC(c1ccccc1)O3 (stereo not given) 18.6%
O=C(c1cc2nc(-c3ccccc3)cc(-c3ccccc3)n2n1)N1CCCC1 -1.34%
O=C(O)c1cc2nc(-c3ccccc3)cc(-c3ccccc3)n2n1 0.05%
CC1CCN(C(=O)c2cc3nc(-c4ccccc4)cc(-c4ccccc4)n3n2)CC1 -0.54%
CN1CCN(C(=O)c2cc3nc(-c4ccccc4)cc(-c4ccccc4)n3n2)CC1 -2.59%
COc1cc(C2C(C#N)=C(N)Oc3c2oc(CO)cc3=O)ccc1OC(C)C (stereo not given) 0.67%
Cc1c(C)c2c(OCC(=O)NCc3ccccn3)cc3c(c2oc1=O)CCC(C)(C)O3 -0.55%
Cn1c(C(O)c2ccccc2)nc(Cl)c1Cl (stereo not given) 2.93%
COc1ccc(-n2c(=O)c3ccccc3n(CC(=O)NC3CCCC3)c2=O)cc1 0.83%
C#CCOCCOCCOCCNc1nc(N2CCN(C(=O)CCCCCCCCCCNC(=O)[C@H](CCCCN)n3cc(C)nn3)CC2)nc(N2CCN(C(=O)CCCCCCCCCCNC(=O)[C@@H]([C@H](C)O)n3cc(C)nn3)CC2)n1 8.35%
C#CCOCCOCCOCCNc1nc(N2CCOCC2)nc(N2CCN(C(=O)CCCCCCCCCCNC(=O)[C@@H]([C@H](C)O)n3cc(C)nn3)CC2)n1 2.9%
CCOc1ccc(C(C)=O)cc1Cn1c(=O)oc2ccccc21 9.32%
O=c1[nH]c(C2CCN(S(=O)(=O)c3ccccc3F)CC2)nc2c1nnn2Cc1ccc(F)cc1 39%
Cc1ccc(Cn2nnc3c(=O)[nH]c(C4CCN(S(=O)(=O)c5ccccc5F)CC4)nc32)cc1 84.2%
O=c1[nH]c(C2CCN(S(=O)(=O)c3ccc(F)cc3)CC2)nc2c1nnn2Cc1ccc2c(c1)OCCO2 64.8%
O=c1[nH]c(C2CCN(S(=O)(=O)/C=C/c3ccccc3)CC2)nc2c1nnn2Cc1ccccc1 76.1%
Cc1ccc(Cn2nnc3c(=O)[nH]c(C4CCN(S(=O)(=O)c5ccc(F)cc5)CC4)nc32)cc1 13.9%
O=c1[nH]c(C2CCN(S(=O)(=O)c3ccc4c(c3)OCCO4)CC2)nc2c1nnn2Cc1ccc(F)cc1 63.7%
O=c1[nH]c(C2CCN(S(=O)(=O)c3ccc4c(c3)OCCO4)CC2)nc2c1nnn2Cc1cccc(F)c1 67.8%
O=c1[nH]c(C2CCN(S(=O)(=O)c3ccccc3)CC2)nc2c1nnn2Cc1ccccc1 19.1%
COC(=O)CC(c1ccc(C#N)cc1)n1c(C)ccc1C (stereo not given) -0.14%
Cc1ccccc1COn1nnc2ccc(S(=O)(=O)N3CCOCC3)cc21 -1.48%
O=C(NC1CCCCC1)N1CCN(c2ncccn2)CC1 2.35%
COc1ccccc1-n1c(SCC(=O)Nc2ccc(Br)cc2)nc(O)cc1=O 0.85%
COC(=O)Nc1ccc(S(=O)(=O)N(CCO)CCO)cc1 -0.61%
Cc1cccc(NC(=O)c2ccc(COc3ccc(Cl)cc3Cl)o2)n1 -0.26%
O=c1[nH]c(C2CCCN(S(=O)(=O)c3ccccc3)C2)nc2c1nnn2Cc1ccc(OC(F)(F)F)cc1 (stereo not given) 1.75%
CC(C)[N+](C)(C)CC#CC(O)(c1ccccc1)c1ccccc1 -0.2%
N#Cc1ccc(CN2CCN(C(=O)CC(NC(=O)c3ccccc3)c3ccccc3)CC2)cc1 (stereo not given) 2.31%
